In PubChem BioAssay (NCI):
Compounds without any hit were thinned out: in the full panel of roughly 83,000, 20% have a hit.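 Single-concentration screen, 48 h exposure, 96-well plates. Endpoint: percent growth. Below 10 = active.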 The source made the active and inactive calls.

What was measured:
Test in all cases: NCI-60 one-dose screen, 48 h (100 = growth as untreated, 0 = no growth, -100 = all killed)
Conditions in all cases: 10 µM unless noted
[1] = tested on: RPMI-8226 leukemia
[2] = tested on: OVCAR-8 ovarian
[3] = tested on: OVCAR-5 ovarian
[4] = tested on: OVCAR-4 ovarian
[5] = tested on: SK-OV-3 ovarian
[6] = tested on: IGROV1 ovarian
[7] = tested on: OVCAR-3 ovarian
[8] = tested on: HS 578T breast
[9] = tested on: NCI/ADR-RES ovarian
[10] = tested on: T-47D breast
[11] = tested on: BT-549 breast
[12] = tested on: MDA-MB-435 melanoma
[13] = tested on: SW-620 colon
[14] = tested on: MCF7 breast
[15] = tested on: HCT-116 colon
[16] = tested on: HCC-2998 colon
[17] = tested on: KM12 colon
[18] = tested on: SR leukemia

Measured: growth

COc1cc(C=Nc2oc(-c3ccccc3)c(-c3ccccc3)c2C#N)cc(CN2CCCCC2)c1O
inactive: [1] 100% | [2] 105% | [3] 97% | [4] 91.6% | [5] 116% | [6] 99.6% | [7] 110% | [8] 95.9% | [9] 95.7% | [10] 86.8% | [11] 111% | [12] 103% | [13] 104% | [14] 94% | [15] 95% | [16] 102% | [17] 100%

O=S(=O)(Nc1ccc(Cl)c(F)c1)c1ccc(-c2cnc(C3CC3)o2)cc1
inactive: [1] 21.2% | [2] 24.5% | [3] 35.8% | [4] 49.1% | [5] 36.3% | [6] 27.4% | [8] 16.1% | [10] 27.8% | [11] 27.5% | [13] 17.9% | [14] 13% | [15] 23.1% | [16] 41.5% | [17] 38.4%
active: [7] -6.7% | [9] -20.8% | [12] 3.28%

OC(COc1cccc2ccccc12)CN1CCN(c2ccccc2Cl)CC1 (stereo unspecified)
inactive: [18] 78.3% | [2] 98.4% | [3] 85.3% | [4] 92.7% | [5] 89.2% | [6] 117% | [7] 101% | [8] 107% | [9] 89.4% | [10] 74.5% | [11] 106% | [12] 100% | [13] 88.5% | [15] 71.4% | [17] 99.7%

C=CC(=O)Nc1cccc(-c2nc(SC)nc(Nc3ccccc3OC)c2C#N)c1
inactive: [1] 29.7% | [2] 34.5% | [3] 42.9% | [5] 91.8% | [6] 69.3% | [7] 23.4% | [8] 16.8% | [9] 29.3% | [11] 57.1% | [12] 18.7% | [13] 17.2% | [16] 81.3% | [17] 82.8%
active: [4] -26.4% | [10] 3.01% | [14] 2.55% | [15] 2.91%

CC(=O)O[C@H]1CC[C@]2(C)[C@H]3CC=C4[C@@H]5CC(C)(C)CC[C@]5(C(=O)NCCNCCNCCN)CC[C@@]4(C)[C@]3(C)CC[C@H]2C1(C)C
active: [1] -23.7% | [2] -0.659% | [7] -30.6% | [10] -15.1% | [12] 9.05% | [13] -83.1% | [14] -85.9% | [15] -80.8% | [16] 1.19%
inactive: [3] 10% | [4] 34.9% | [5] 101% | [6] 46.9% | [8] 92.2% | [9] 74.6% | [11] 87.2% | [17] 85.3%

O=C(/C=C/c1cccc([N+](=O)[O-])c1)c1ccc(O)c(CN2CCN(c3cc4c(cc3F)c(=O)c(C(=O)O)cn4C3CC3)CC2)c1
active: [1] -25.6% | [7] 7.92% | [11] 6.04% | [13] -43% | [14] 1.85% | [15] -59.5% | [17] -12.2%
inactive: [2] 27.4% | [3] 12.4% | [4] 37.4% | [5] 72.9% | [6] 28.8% | [8] 51.9% | [9] 10.7% | [10] 10.9% | [12] 11.2% | [16] 35.5%

Cc1oc(-c2ccc(Cl)cc2Cl)cc1C(=O)Nc1nccs1
active: [4] 7.78%
inactive: [1] 98.4% | [2] 80% | [3] 83.1% | [5] 89.8% | [6] 81.6% | [7] 101% | [8] 77.1% | [9] 89.6% | [10] 70.3% | [11] 107% | [12] 100% | [13] 94.4% | [14] 60.8% | [15] 67.2% | [16] 109% | [17] 98.7%

CON1C(=O)CC[C@]2(C)[C@H]3CC[C@@H]4C([C@@]5(C)CCC(=O)O5)CC[C@@]4(C)[C@]3(C)CC[C@H]2C1(C)C (stereo partly specified)
inactive: [1] 98.6% | [2] 102% | [3] 98.4% | [4] 92.8% | [5] 104% | [6] 111% | [7] 110% | [8] 101% | [9] 97.1% | [10] 90.7% | [11] 103% | [12] 101% | [13] 103% | [14] 94.8% | [15] 91.4% | [16] 108% | [17] 101%

COc1ccc(C(=S)N2CCN(c3cccc(Cl)c3)CC2)cc1
inactive: [18] 90.6% | [2] 100% | [4] 99.1% | [6] 104% | [7] 112% | [8] 118% | [9] 104% | [10] 89.9% | [12] 106% | [13] 101% | [15] 89.2% | [17] 104%

CCCCC(=O)OCC1OC(n2cnc3c(=S)nc[nH]c32)C(OC(=O)CCCC)C1OC(=O)CCCC (stereo unspecified)
inactive: [18] 24.5% | [3] 32.3% | [4] 29.8% | [5] 19.3% | [7] 22% | [8] 38.1% | [9] 19.6% | [10] 36.1% | [11] 43.9% | [12] 29.4% | [13] 23.5% | [14] 20.2% | [15] 27.3% | [17] 36.1%
active: [2] -23.2% | [16] -0.586%

COc1ccc(-c2cc(C(=O)N=Nc3c(O)[nH]c4ccc(Br)cc34)no2)cc1
inactive: [1] 107% | [2] 99.8% | [3] 99.8% | [4] 103% | [5] 95.2% | [6] 100% | [7] 108% | [8] 95.7% | [9] 97.4% | [10] 93.6% | [11] 107% | [12] 101% | [13] 93.7% | [14] 94.1% | [15] 91.6% | [16] 104% | [17] 100%

COc1cccc(-c2nc3sccn3c2-c2ccnc(NCCCNS(=O)(=O)c3cccc(Cl)c3)c2)c1
inactive: [2] 26.3% | [3] 78.9% | [4] 32.6% | [5] 67.7% | [6] 50.7% | [7] 58% | [8] 69.2% | [9] 13.4% | [11] 20.2% | [12] 37.4% | [13] 67.5% | [14] 44.4% | [15] 34% | [16] 81.6% | [17] 64.8%
active: [1] -9.68% | [10] -4.56%

COc1ccc(-c2nc3ccc(-c4nc5ccc(N6CCN(c7ccc(F)cc7)CC6)cc5[nH]4)cc3[nH]2)cc1OC
inactive: [2] 62.6% | [4] 80.5% | [5] 80.6% | [7] 90.4% | [8] 74.8% | [9] 81.3% | [10] 43.8% | [11] 76.3% | [12] 90.1% | [15] 11.2% | [16] 95.1% | [17] 95%
active: [1] 4.42% | [14] 9.99%

COc1cccc(-c2nc3sccn3c2-c2ccnc(NCCCNS(=O)(=O)c3cccc(F)c3)c2)c1
inactive: [2] 14.4% | [4] 20.2% | [6] 27.7% | [7] 39.6% | [8] 57.7% | [12] 12.2% | [13] 50% | [14] 24.8% | [15] 20.8% | [16] 64.7% | [17] 23.2%
active: [1] -19.9% | [9] 4.88% | [10] -8.47% | [11] 6.32%

C=CC(=O)Nc1cccc(-c2nc(SC)nc(NCCc3ccc(OC)c(OC)c3)c2C#N)c1
inactive: [2] 30.7% | [3] 91.7% | [4] 19.4% | [5] 89.3% | [6] 65.7% | [7] 53.6% | [8] 71.1% | [9] 23.7% | [12] 24.2% | [13] 80.8% | [14] 16.5% | [15] 31.4% | [16] 87.1% | [17] 64.6%
active: [1] 9.33% | [10] 8.57%
